# PubChem BioAssay AID720709 (National Center for Advancing Translational Sciences (NCATS), 2013)
# The whole screen tested about 360,000 compounds, of which about 520 (0.14%) were called active. About 3% were inconclusive and are not listed. The list comes from a sample in which actives are over-represented; it also holds similar structures and randomly drawn compounds. Unmarked numbers belong to inactive results. Calls come from the whole dose curve; as a rule, active = well fitted inhibition curve with a large enough effect; inconclusive = small, poorly fitted or top-dose-only effect; inactive = no such curve, though single readings can be large or run the other way.
# Molecular target: Rap guanine nucleotide exchange factor 3 (Homo sapiens) (UniProt O95398)
# Sequence (O95398 whole entry, looked up): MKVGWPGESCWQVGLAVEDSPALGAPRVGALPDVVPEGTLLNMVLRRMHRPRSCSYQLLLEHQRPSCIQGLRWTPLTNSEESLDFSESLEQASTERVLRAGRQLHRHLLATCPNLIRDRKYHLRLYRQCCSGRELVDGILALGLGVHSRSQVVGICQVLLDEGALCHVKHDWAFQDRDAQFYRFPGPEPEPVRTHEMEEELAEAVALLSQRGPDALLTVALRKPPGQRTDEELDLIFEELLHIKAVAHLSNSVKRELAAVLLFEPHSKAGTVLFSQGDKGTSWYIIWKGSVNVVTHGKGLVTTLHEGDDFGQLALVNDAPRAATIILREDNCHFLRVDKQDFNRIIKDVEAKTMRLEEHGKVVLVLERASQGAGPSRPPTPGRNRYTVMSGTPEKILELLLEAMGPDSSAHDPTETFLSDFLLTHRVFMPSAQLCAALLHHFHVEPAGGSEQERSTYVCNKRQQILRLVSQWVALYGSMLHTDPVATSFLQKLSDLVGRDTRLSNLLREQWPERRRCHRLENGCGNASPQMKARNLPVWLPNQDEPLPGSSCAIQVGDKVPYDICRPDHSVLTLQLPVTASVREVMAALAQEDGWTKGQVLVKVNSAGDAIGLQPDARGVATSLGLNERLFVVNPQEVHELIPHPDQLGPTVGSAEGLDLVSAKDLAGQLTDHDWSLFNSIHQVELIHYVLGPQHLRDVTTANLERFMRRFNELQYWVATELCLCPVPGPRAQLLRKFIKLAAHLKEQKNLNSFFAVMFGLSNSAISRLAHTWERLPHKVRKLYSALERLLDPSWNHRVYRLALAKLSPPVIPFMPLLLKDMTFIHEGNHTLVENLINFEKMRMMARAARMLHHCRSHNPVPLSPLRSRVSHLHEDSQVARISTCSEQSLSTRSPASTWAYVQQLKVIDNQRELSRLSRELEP
# Experiment: qHTS for Antagonist of cAMP-regulated guanine nucleotide exchange factor 3 (EPAC1): primary screen; note: nearly all actives have a fitted effect of over 50% in size
# Settings: EPAC1 GEF assay, Rap1b-BODIPY-GDP exchange fluorescence; series mostly up to 115 µM; activity change, negative = inhibition: at the top concentration
# Source text: In multi-cellular eukaryotic organisms, the effects of cAMP are transduced by two ubiquitously-expressed intracellular cAMP receptors, the classic protein kinase A/cAMP-dependent protein kinase (PKA/cAPK) and the more recently discovered exchange protein directly activated by cAMP/cAMP-regulated guanine nucleotide exchange factor (EPAC/cAMP-GEF). Both PKA and EPAC are ubiquitously expressed in all tissues, and an increase in intracellular cAMP levels will lead to the activation of both PKA and EPAC. Therefore, careful dissections of the individual role and relative contribution of EPAC and PKA within the overall cAMP signaling in various model systems are critical for further elucidating the mechanism of cAMP signaling. To date no EPAC-specific antagonists and agonist, as well as isoform-specific agonists have been reported, and developing EPAC-specific pharmacological probes to determine the physiological functions that EPAC play in the overall cAMP-mediated signaling remains a major challenge within the research field. Furthermore, identified regulators of EPAC may lead to new mechanism-based therapeutic strategies specifically targeting the EPAC / cAMP-signaling components as EPAC has been implicated to play important roles in major human pathological conditions such as diabetes, heart disease, and cancer. This qHTS will be used to screen the Molecular Libraries Small Molecule Repository (MLSMR) as a concentration-titration series using the NCGC unique quantitative screening (qHTS) platform to find inhibitors for EPAC1. In addition, this assay will also be used as a counterscreen for the EPAC2 qHTS. This fluorescent based assay is developed and validated for EPAC1 that measures exchange using EPAC effector Rap1 complex with BODIPY-GDP, a GDP analog with a tethered fluorophores. Inhibitors are identified by monitoring the change in fluorescence signal as the exchanged free BODIPY-GDP has a reduced fluorescence compared to Rap1-bound BODIPY-GDP. Decrease in signal (inhibition) is the desired outcome for the EPAC1 antagonist while no activity in this assay is desired for the EPAC2 antagonist counterscreen. de Rooij, J., Zwartkruis, F. J., Verheijen, M. H., Cool, R. H., Nijman, S. M., Wittinghofer, A., and Bos, J.L. (1998) Nature 396, 474-477 [2] Kawasaki, H., Springett, G. M., Mochizuki, N., Toki, S., Nakaya, M., Matsuda, M., Housman, D. E., and Graybiel, A. M. (1998) Science 282, 2275-2279 NIH Chemical Genomics Center [NCGC] NIH Molecular Libraries Probe Centers Network [MLPCN] MLPCN Grant: NS066510 Assay Submitter (PI): Xiaodong Cheng, The University of Texas, Medical Branch
# Briefly, three uL of reagents (100 nM EPAC1, 250 nM RAP1B-BODIPY-GDP, 50 uM GDP) were dispensed into a 1536-well Greiner black solid-bottom medium binding assay plate. Controls and test compounds (23 nL) were transferred to the plate via a Kalypsys pin tool equipped with a 1536-pin array. The plates were centrifuged at 1,000 rpm for 15 seconds followed by 5 minute incubation at room temperature. The assay plates were read at 5 minute intervals for 30 minutes in the ViewLux plate reader using 480nm excitation and 540nm emission filters. The results were normalized to the […] positive control ATA and DMSO.
# Potency is the fitted concentration of half-maximal effect.
SMILES,"activity change, negative = inhibition",Potency
CCOc1ccc(Br)cc1S(=O)(=O)Nc1ccc(S(=O)(=O)Nc2cc(C)on2)cc1,–,39.8 µM (active)
O=C(NCc1ccccc1)C(c1ccc(F)cc1)N1CCN(C(=O)C2CCCO2)CC1 (stereo not given),-11.6%,–
O=C(Nc1ccc2c(c1)OCCO2)C1c2ccccc2OCC(=O)N1Cc1ccccn1 (stereo not given),-12.8%,–
COC(=O)[C@@]12C[C@@H](CC(=O)N3CCC(c4ccccc4)CC3)C(=O)N(Cc3ccccc3)C1=CCC(C)(C)C2,6.68%,–
CO[C@@H]1CN(C)C(=O)c2cc(NC(=O)Nc3cc(F)ccc3F)ccc2OC[C@H](C)N(C(=O)c2ccccn2)C[C@@H]1C,-5.4%,–
Cc1ccc(S(=O)(=O)N[C@H]2CCC[C@@H]2O)cc1,-24.4%,–
CC(=O)CSc1nc(CCc2ccccc2)c(C#N)c(=O)[nH]1,-14.8%,–
Cc1ccc(Cc2c(-c3ccc(Cl)cc3)nc3c4ccccc4ccn23)cc1,10.1% [at 57.5 µM],–
O=C(O)CC/C(=C\c1cc2c(cc1Br)OCO2)c1nc2ccccc2s1,-2.3%,–
Cc1ccc(S(=O)(=O)NCCC(=O)NNC(=O)C2COc3ccccc3O2)cc1 (stereo not given),8.04%,–
CCC(C(=O)Nc1c(C)cccc1C)n1c(-c2cc(C)cs2)nc2ccccc21 (stereo not given),-5.26%,–
CCOC(=O)N1CCN(C(=O)C[C@@H]2C[C@@]3(C(=O)OC)CCCCC=C3N(CCC3=CCCCC3)C2=O)CC1,-16.7%,–
CCOC(=O)[C@]12CCCC=C1N(CCC1=CCCCC1)C(=O)[C@H](CC(=O)NCCCCc1ccccc1)C2,-11.2%,–
CCCCCNC(=O)C1C(=O)Nc2ccccc2C(=O)N1C(C)(C)C (stereo not given),1.6%,–
CC(C)(C)NC(=O)C(CCc1ccccc1)n1c(=O)c(-c2ccccc2)nc2ccccc21 (stereo not given),-7.46%,–
C[C@@H]1CC2=C(C(=O)OC(C)(C)O2)[C@@H](C2CC2)O1,3.98%,–
OCCC#Cc1ccc(N2C(c3ccsc3)=Cc3ccc(F)cc3C2c2c[nH]c3ccccc23)cc1 (stereo not given),1.44%,–
CCc1oc(-c2ccc(OC)cc2)c(C(=O)OCCCCCO)c1C(C)OCCO (stereo not given),-11.4%,–
CCC(C)Cn1c(O)cc2nn(-c3nc4ccccc4s3)c(=O)c-2c1C (stereo not given),–,50.1 µM (active)
O=C(NCc1ccc(F)cc1F)[C@@H]1CCCN1C(=O)[C@@H]1CCCN1C(=O)c1cccc(Cl)c1,5.96%,–
CCOc1ccc(CCN2C(=O)C(=O)N([C@@H](Cc3ccc(O)cc3)CN3CCC[C@H]3CN3C(=O)C(=O)NC[C@@H]3CC(C)C)C[C@@H]2Cc2ccccc2)cc1,-22.3%,–
COc1ccc(CC(N)c2csc(NC(=O)Nc3ccc(C(C)C)cc3)n2)cc1 (stereo not given),-15.8%,–
CCC(C(=O)NC(C)(C)C)n1c(-c2ccccc2)nc2ccccc21 (stereo not given),-11.7%,–

SMILES,"activity change, negative = inhibition",Potency
C#CCOCCOCCOCCNc1nc(N2CCN(C(=O)C([C@@H](C)O)n3cc([C@@H](N)CCCCN)nn3)CC2)nc(N2CCN(C(=O)[C@H](CCCCN)n3cc(CN)nn3)CC2)n1 (stereo not given in full),11%,–
COc1ccc(C2OC(CCc3ccccc3)Cc3[nH]c(=S)[nH]c(=O)c32)cc1 (stereo not given),-21.1%,–
Oc1c(Cl)cc(Cl)c(Cl)c1Cc1c(O)c(Cl)cc(Cl)c1Cl,–,70.8 µM (active)
Cc1cccc(C)c1NC(=O)C(c1cccc(F)c1)N1CCN(C)CC1 (stereo not given),6.48%,–
Cc1ccc2nc(-c3ccco3)c(Cc3cccc(Cl)c3)n2c1,-18.2%,–
CSCCC(C(=O)NC(C)(C)C)n1c(-c2ccccc2)nc2ccccc21 (stereo not given),5.22%,–
CCCCn1nnnc1C(c1cc2ccccc2o1)N(C)Cc1ccc(Cl)c(Cl)c1 (stereo not given),7.34%,–
O=C1Nc2ccccc2NC(c2ccc3c(c2)OCO3)=C1N(Cc1ccc(F)cc1)C(=O)c1ccco1,-26.5%,–
OC(c1ccccc1)(c1ccccc1)C1CCN(CCCOc2ccccc2)CC1,16.4%,–
CCC(CC)C(C(=O)NC1CCCC1)N1CCN(c2cc(C)nc3ccccc23)CC1 (stereo not given),1.74%,–
CCOc1ccc(CC(=O)Nc2ccc(S(=O)(=O)Nc3cc(C)on3)cc2)cc1OCC,4.44%,–
COC(=O)[C@]12CCCCC=C1N(Cc1ccc3c(c1)OCO3)C(=O)[C@H](CC(=O)NCc1cccs1)C2,8.77%,–
CCCNC(=O)C[C@@H]1CC[C@@H]2[C@H](COC[C@H](O)CN2C(=O)c2cc(Cl)cc(Cl)c2)O1,-0.835%,–
CC(C)(C)CC(=O)Nc1nc(C(N)Cc2ccc(C(F)(F)F)cc2)cs1 (stereo not given),12.1%,–
O=S1(=O)CC(N2CCN(CCO)CC2)CN1Cc1cn(Cc2ccc(Cl)cc2)nn1 (stereo not given),-10.3%,–
CCOC(=O)[C@]12CCCC=C1N(Cc1ccc(Cl)cc1Cl)C(=O)[C@H](CC(=O)N1CCCCC1)C2,24.7%,–
COC(=O)C[C@@H]1C=C[C@@H](NC(=O)c2ccc3c(c2)OCO3)[C@@H](CO)O1,-14.3%,–
CCC(c1nnnn1-c1ccc2c(c1)OCCO2)N1CCN(c2ccc(C(F)(F)F)cn2)CC1 (stereo not given),-0.835%,–
Cc1cc(Br)cn2c(Cc3ccsc3)c(-c3ccc(C#N)cc3)nc12,-4.89%,–
Cc1nccn1-c1ccc(NC(=O)[C@H]2O[C@@H](n3ccc(=O)[nH]c3=O)[C@H](O)[C@@H]2O)cc1,-7.46%,–
O=C(Nc1ccc(S(=O)(=O)Nc2nccs2)cc1)c1cc(=O)[nH]c2ccccc12,-5.17%,–
CC1(C(=O)NCc2ccccc2)CSCC(=O)N1CCCn1ccnc1 (stereo not given),0.234%,–
